# JMJD2A Tudor inh – qHTS Assay for Inhibitors of JMJD2A-Tudor Domain | Potency, µM (series often up to 114 µM), most hits filed as inhibitors | Lysine-specific demethylase 4A (Homo sapiens), O75164 | actives 4.4% (n = 390,000) | AlphaScreen JMJD2A-Tudor / H3K4me3 peptide binding; also: nearly all actives have a fitted effect of over 50% in size
# BAZ2B inh – qHTS Assay for Inhibitors of BAZ2B. actives 4.4% (n = 360,000). Potency, µM (doses to about 114 µM), hits mostly inhibitors. Bromodomain adjacent to zinc finger domain protein 2B (Homo sapiens), Q9UIF8. AID 504333, 2011. AlphaScreen BAZ2B-H3K14Ac peptide displacement; also: nearly all actives have a fitted effect of over 60% in size
#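 Inhibition is scored as reduced AlphaScreen emission. The BAZ2B/b-H3(5-23)K14Ac complex (50 nM each) in PBS pH 7.4, 0.01% Tween-20 meets compound (up to 110 uM) for 30 min at RT before bead addition.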
# PLK1 PBD block – qHTS for Inhibitors of PLK1-PDB (polo-like kinase 1 - polo-box domain): Primary Screen | Serine/threonine-protein kinase PLK1 (Homo sapiens), P53350 | AID 720504, 2013 | actives 2.8% (n = 360,000) | Plk1 PBD binding of FITC phosphopeptide, fluorescence polarization | Potency, µM, most hits filed as inhibitors; also: series mostly up to about 57 µM; nearly all actives have a fitted effect of over 65% in size
# G9a inh – qHTS Assay for Inhibitors of Histone Lysine Methyltransferase G9a | G9a H3K9 monomethylation, AlphaScreen, 2 h | Potency, µM (series often up to 102 µM), actives largely listed as inhibitors | actives 8.8% (n = 350,000) | AID 504332, 2011; also: nearly all actives have a fitted effect of over 75% in size
#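 G9a (20 nM) preincubated 15 min RT with compounds, then 500 nM biotinylated H3K9 peptide and 20 uM SAM added; 2 h RT reaction. Monomethyl-H3K9 product detected by AlphaScreen with anti-H3K9me1 antibody, streptavidin donor and anti-rabbit IgG acceptor beads.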
# ALOX12 inh – Primary qHTS assay for inhibitors of human arachidonate 12S-lipoxygenase (ALOX12): Round 2. Potency, µM (titrated, usually from 108 µM), hits mostly inhibitors. purified 12hLO, xylenol orange hydroperoxide absorbance. Polyunsaturated fatty acid lipoxygenase ALOX12 (Homo sapiens), P18054. actives 1.1% (n = 580,000)
# Target sequence (P18054 whole entry, looked up): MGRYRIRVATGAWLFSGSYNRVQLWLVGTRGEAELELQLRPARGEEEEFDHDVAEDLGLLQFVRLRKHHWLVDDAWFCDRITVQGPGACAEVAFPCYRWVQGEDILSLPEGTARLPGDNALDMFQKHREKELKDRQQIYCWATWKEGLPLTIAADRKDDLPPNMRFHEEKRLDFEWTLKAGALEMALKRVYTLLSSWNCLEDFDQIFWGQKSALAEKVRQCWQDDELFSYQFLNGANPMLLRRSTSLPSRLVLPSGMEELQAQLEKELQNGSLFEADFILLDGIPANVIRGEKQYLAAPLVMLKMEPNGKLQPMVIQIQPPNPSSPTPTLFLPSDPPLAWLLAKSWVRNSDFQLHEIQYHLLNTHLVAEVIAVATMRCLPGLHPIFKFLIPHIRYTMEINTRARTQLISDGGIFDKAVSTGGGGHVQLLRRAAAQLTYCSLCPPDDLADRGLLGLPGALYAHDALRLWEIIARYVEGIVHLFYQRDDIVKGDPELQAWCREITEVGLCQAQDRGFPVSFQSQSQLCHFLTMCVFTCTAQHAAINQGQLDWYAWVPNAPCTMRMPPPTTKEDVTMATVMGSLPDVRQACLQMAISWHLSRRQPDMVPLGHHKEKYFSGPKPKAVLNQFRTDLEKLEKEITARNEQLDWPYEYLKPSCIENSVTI
#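 Hydroperoxide product was detected by ferrous iron/xylenol orange as the 573 to 405 nm absorbance ratio. Arachidonic acid at 40 uM (final) was turned over for 30 min at room temperature by 150 nM human 12hLO, pH 7.0 Hepes buffer, after 15 min compound preincubation.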
# HP1b chromo inh – HTS for Inhibitors of HP1-beta Chromodomain Interactions with Methylated Histone Tails; Potency, µM (series often up to 114 µM), hits mostly inhibitors; actives 0.56% (n = 390,000); AID 540317, 2011; AlphaScreen HP1-beta / biotin-H3K9me3 peptide binding; Chromobox protein homolog 1 (Homo sapiens), P83916; also: nearly all actives have a fitted effect of over 70% in size
#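 AlphaScreen: HP1-beta (50 nM) preformed 30 min with biotin-H3(1-18)K9me3 peptide (50 nM) in PBS pH 7.4, 0.01% Tween-20. Compound added for 30 min at RT, then streptavidin donor/nickel chelate acceptor beads (10 ug/mL) for 30 min.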
# Numbers stand for hits; . = inactive; ? = inconclusive; / = no result given; ! = not active in a repeat; [ ] = remark or other dose. Rows were chosen to be rich in hits. Some 9% of all compounds tested hit in one or more screens of this group. Calls follow the shape of the dose curve; as a rule, active = well fitted curve in the direction sought with a large enough effect; inconclusive = small, poorly fitted or top-dose-only effect, or another doubt; inactive = no such curve, though single readings can be large; an effect the other way counts as inactive or inconclusive.
SMILES,JMJD2A Tudor inh,BAZ2B inh,PLK1 PBD block,G9a inh,ALOX12 inh,HP1b chromo inh
CCOC(=O)CCC(=O)NCc1ccc2c(c1)cc(C)n2C,.,.,.,.[0.0925 µM],.,.
CC(C)CN(C(=O)CCCc1nc2ccccc2c(=O)[nH]1)c1c(N)n(Cc2ccccc2)c(=O)[nH]c1=O,.,.,.,40µM,?,.
COc1ccccc1-c1nc(NCCN2CCOCC2)c2ccccc2n1,/,/,/,.[0.501 µM],?,/
CCOC(=O)c1oc2ccccc2c1COC(=O)CNC(=O)c1ccccc1F,/,/,.,/,.,/
CC(=O)N1CCc2ccccc2C1CC(=O)O (centres undefined),.,?,.,.,.,.
S=c1[nH]nc(-c2cc(-c3ccccc3)n[nH]2)n1/N=C/c1ccc(Cl)cc1,.,.,.,?,.,.
Cc1cccc(NC(=O)CCC(=O)OCc2ccc(Br)cc2)c1,.,.,.,.,.,.
CC(C)C[C@H](NC(=O)OC(C)(C)C)c1n[nH]c(=S)n1N,.,.,.,10µM,.,.
Cc1ccc(Cl)cc1NC(=O)Cn1cc(C(F)(F)F)cc(Cl)c1=O,.,.,.,.,.,.
Clc1ccc(N2CCN(Cc3ccc(Br)o3)CC2)cc1,20µM,50µM,.,13µM,0.89µM,?
Fc1ccc(NCc2cccnc2)cc1F,79µM,?,.,?,.,.
Cc1ccccc1N(C(=O)c1csnn1)C(C(=O)NC(C)(C)C)c1cccs1 (centres undefined),10µM,.,8.44µM,.,.,?
COc1cccc(NC(=O)c2sc3ncn(CC(=O)N4CCN(c5ccccn5)CC4)c(=O)c3c2C)c1,?,.,13µM,.,.,.
COc1ccc(-c2cn(-c3cccc(C)c3)c(=O)[nH]2)cc1OC,.,?,.,28.2µM,?,.
Cc1cc(C)c(NC(=O)CSCc2c(C)noc2C)c(Cl)c1,.,.,.,39.8µM,.,.
Cc1ccc(NC(=O)c2ccc(Br)cc2)c(C(=O)c2ccccc2)c1,.,.,/,.,.,.
CC(C)(C)OC1NS(=O)(=O)OCC1NCOC(Cl)(Cl)Cl (centres undefined),79.4µM,50.1µM,?,31.6µM,.,.
Cc1cc(C)c(CNC(=O)c2cc(-c3ccccc3F)cc3c2OCCN3C)c(=O)[nH]1,/,/,/,/,.,/
O=C/C(=C\Nc1ccc(Cl)cn1)c1nc2ccccc2o1,13µM,.,.,?,?,.
O=C(O)[C@H]1CCCN1S(=O)(=O)c1cccc2cccnc12,.,.,.,.[12.7 µM],.,.
CCOc1ccc(-c2nc(-c3ccccc3)c(-c3ccccc3)[nH]2)cc1OCC,.,.,/,.,.,.
CCOc1ccc(NC(=O)CC2C(=O)N(c3cccc(OC)c3)C(=O)N2CCOC)cc1 (centres undefined),.,.,30µM,.,.,.
Cc1ccsc1C(=O)N1CCC2(CC1)NC(=O)N(c1ccccc1)N2,/,/,/,/,7.1µM,/
O=C1c2ccccc2C(=O)c2c1ccc(O)c2O,50µM,/,?,.[2.33 µM],2.3µM!,7.1µM
CCC(=O)Nc1ccc(Cl)c(NC(=O)c2cccc(OC)c2)c1,.,.,.,.,.,.
SMILES,JMJD2A Tudor inh,BAZ2B inh,PLK1 PBD block,G9a inh,ALOX12 inh,HP1b chromo inh
COCc1cc(CNC(=O)C2NCCc3[nH]cnc32)[nH]n1 (centres undefined),/,/,/,/,.,/
COc1ccc(Br)cc1S(=O)(=O)N1CCCC1,?,.,2.99µM,.,.,?
CC12CCC(=O)N1C(C(=O)Nc1cccc3ccccc13)CS2 (centres undefined),.,.,.,.[2.33 µM],.,.
COCCn1c(SCC(=O)NCC(c2ccccc2)N(C)C)nc2sc3c(c2c1=O)CCC3 (centres undefined),.,/,.,/,.,.
C[N+]1(CC(=O)OCCCC2CCCCC2)CCCC1,?,.,29.9µM,56.2µM,.,?
COCCOC(=O)/C(C#N)=C/c1cn(Cc2ccccc2)nc1-c1cccnc1,35µM,79µM,27µM,?,.,.
Oc1ccc2oc3c(c2c1/C=N/n1cnnc1)CCCC3,.,/,.,?,?,.
CCCc1cc(C(=O)Nc2sc3c(c2C#N)CCC3)no1,.,.,19µM,40µM,.,.
COc1cccc(C=Nc2ccc(N3CCOCC3)cc2)c1O,.,.,.,?,?,.
C/C(=N/NC(=O)c1ccccn1)c1ccc(O)cc1,?,50µM,.,/,.,.
CCN1CCN(C(=O)c2ccc3c(c2)N(Cc2cccc(F)c2)C(=O)c2ccccc2S3)CC1,79µM,.,/,?,.,.
CCOC(=O)C(=CNc1ccc(C(F)(F)F)cc1Cl)C(=O)OCC,.,.,.,.,?,.
Cc1ccccc1C1c2[nH]c3ccccc3c2CCN1C(=O)c1ccc(=O)n(C)n1 (centres undefined),?,10µM,.,.,.,.
Cc1cccc(C)c1NC(=O)C1N=Cc2ccccc2N=C1c1cccc(Br)c1 (centres undefined),/,/,/,/,.,/
NS(=O)(=O)c1cccc(-n2ccnc2-c2cc3n(n2)CCCNC3)c1,/,/,/,/,.,/
FC(F)(F)c1ccccc1-c1cncnc1NCc1cccnc1,/,/,/,.[0.501 µM],.,/
Cc1nc(-c2ccc(Cl)cc2)n(Cc2ccccc2)c(=O)c1CCO,/,/,/,/,.,/
Nc1ccc2oc(-c3ccccc3Cl)cc(=O)c2c1O,?,?,.,71µM,.,.
C#CCOc1ccc(/C=C2/C(=O)ON=C2C)cc1Cl,13µM,.,2.1µM,35µM,8.9µM,.
COc1ccc(-c2[nH]nc3c2C(c2ccc4c(c2)OCO4)CC(=O)O3)cc1 (centres undefined),/,/,/,/,45µM,/
O=C(COc1ccc(Cl)cc1)OCC(=O)N1CCCC1,.,.,.,.,.,.
Cc1ccc(NC(=O)c2cccc(C(=O)Nc3ccc(C)cc3C(=O)O)c2)c(C(=O)O)c1,.,.,21µM,.[2.33 µM],?,.
